Assay results published in PubChem BioAssay (NCATS).
“And” between values parts separate entries of the source, which are not always exact repeats. Identical values can stand only once. Records with an inconclusive call do not appear. The source made the active and inactive calls. Calls come from the whole dose curve; as a rule, active = well fitted activation curve with a large enough effect; inconclusive = small, poorly fitted or top-dose-only effect; inactive = no such curve, though single readings can be large or run the other way.
Potency is the fitted concentration of half-maximal effect.

The compounds below were run against Cellular tumor antigen p53 (Homo sapiens) (UniProt P04637) (assay: Primary qHTS for small molecule compounds that upregulate eGFP-tagged delta133p53alpha (in N-terminal) cells. (AID 2060322; note: nearly all actives have a fitted effect of over 75% in size;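 for activation: cells pre-induced with doxycycline then dosed without doxycycline; series mostly up to about 56 µM; 0% = DMSO vehicle and 100% = reference activator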)). Conditions: NCI-H358 eGFP-delta133p53alpha fluorescence, 24 h; activation: hits give high values.
Chain of Cellular tumor antigen p53 (Homo sapiens) (P04637 whole entry, looked up): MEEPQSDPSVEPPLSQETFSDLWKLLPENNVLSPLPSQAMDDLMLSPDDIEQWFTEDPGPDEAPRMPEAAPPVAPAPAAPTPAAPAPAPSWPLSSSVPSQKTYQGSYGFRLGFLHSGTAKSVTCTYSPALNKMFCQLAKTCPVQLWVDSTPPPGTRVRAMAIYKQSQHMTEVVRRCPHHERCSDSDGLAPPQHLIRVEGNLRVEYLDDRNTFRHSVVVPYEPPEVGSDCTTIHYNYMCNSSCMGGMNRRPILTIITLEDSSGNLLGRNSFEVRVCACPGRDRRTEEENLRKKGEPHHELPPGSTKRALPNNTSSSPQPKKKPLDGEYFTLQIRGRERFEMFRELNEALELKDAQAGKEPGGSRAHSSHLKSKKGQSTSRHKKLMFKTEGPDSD
Source text: Assay Development and Screening Technology
National Center for Advancing Translational Sciences (NCATS),
National Institute of Health (NIH), Rockville, Maryland
Cellular senescence (CS) is one of the hallmarks of aging and age-related diseases. Senescent cells are characterized by an irreversible growth arrest, an increase in senescence-associated beta-galactosidase (SA-beta-gal) activity and p16INK4a expression, an activation of the DNA damage response pathways, and the emergence of a senescence-associated secretory phenotype (SASP).
Delta133p53alpha, a human/primate-specific p53 protein isoform, delays or inhibits the induction of CS and SASP in various types of human cells, including progeria-derived fibroblasts, primary normal astrocytes, and CD8+ T lymphocytes. Induction of delta133p53alpha with small molecule compounds may provide therapeutic opportunities for inhibition of senescence/SASP-associated pathologies in progeria syndromes, astrocyte-mediated neuroprotection in neurodegenerative diseases, and possibly prevention and treatment of a wider range of senescence- and aging-associated diseases.
Here we report the development and validation of a cell-based quantitative high throughput screening (qHTS) assay in 1,536-well format. This qHTS assay uses the NCI-H358 cell line with doxycycline-inducible expression of enhanced green fluorescent protein (eGFP)-tagged delta133p53alpha, which allows efficient and highly quantitative measurement of the protein levels.
PROTOCOL TABLE (as described by Inglese J, Shamu CE and Guy RK. 2007)
SEQUENCE No. (e.g., 1, 2, 3, etc.); […] (e.g., Cells, Incubation, Reagent, etc.); VALUE; DESCRIPTION.
1; Cells; 4uL; 800 doxycycline treated cells / well in doxycycline-free media, 1536-well black, clear-bottom low base Aurora microplates.
2; Compounds; 23 nL; Kalypsis pin tool (Wako) equipped with 1536-well pin heads, 5-azacytidine positive control.
3; Incubation; 24 hr; 37C, 5% CO2; 95% relative humidity.
4; Aspiration; 1x; BioTek EL406 washer dispenser (Agilent).
5; Fixing; 3.5% paraformaldehyde, BioTek EL406 washer dispenser (Agilent).
6; Washing; 1x PBS; BioTek EL406 washer dispenser (Agilent).
7; Nuclei staining; 1:1000 dilution of Hoechst 33342 (Thermofisher), BioTek EL406 washer dispenser (Agilent).
8; Incubation; 20 min; in the dark at room temperature.
9; Washing; 2x, 1x PBS (ThermoFisher), BioTek EL406 washer dispenser (Agilent).
10; Reagent; 10 uL; 1x PBS per well, sealed with clear adhesive tape.
NOTES (numbers refer to sequence numbers above).
1. NCI-H358 cells expressing eGFP-tagged delta133p53alpha were grown in T75 culture flasks and treated with doxycycline for 24h, at 10 ng/ml for eGFP-D133p53a cells (N-terminal cell) and 100 ng/ml for D133p53a-eGFP cells (C-terminal cells). Cells were trypsinized, counted using a Counted 3 Automated Cell Counter (Thermo Fisher), and diluted to a concentration of 200,000 cells/ml. A Multidrop Combi Reagent Dispenser (ThermoFisher) was used to dispense 800 cells/well in […] of doxycycline-free media, into 1536-well black/clear bottom low base plates (AuroraMicroplates).
2. After plating cells, 23 nl of compound library, DMSO vehicle control or positive control (5-azacytidine) were transferred by Pin Tool (Wako). The plate map layout was the same for each plate: (column 1) non-doxycycline treated cells + DMSO vehicle control; (column 2) doxycycline treated cells + DMSO vehicle control baseline; (column 3) doxycycline treated cells + positive control 57.5 uM final concentration 5-azacytidine; (column 4) doxycycline treated cells + serial dilution of 5-azacytidine, 16-point 1:2 titration spanning 1.8 nM to […] final concentration; (columns 5-48) doxycycline treated cells + titration of library compounds.
3. Cells were incubated at 37 °C, 5 % CO2, 95% RH with breathable metal lid for 24h.
4-10. […] After two washes, 10 ul of 1X PBS (Thermo Fisher) was dispensed to each well. Clear adhesive plate seals (VWR) were applied and plates stored at 4 °C.
11. […]
In the case of Nc1ncnc2nc[nH]c12, the activation is reported as 18.4% (inactive).
CCn1nnnc1NCc1ccc(C(C)C)cc1 was tested, and the activation was 3% (inactive).
In the case of CCOc1ccccc1N=Nc1c(C)[nH]n(-c2nc(-c3ccccc3)cs2)c1=O, the activation is reported as 25.3% (inactive).
With Cc1cccc(-c2[nH]c(CNc3ccccc3F)nc2-c2ccc3ncnn3c2)n1 the activation was -27.7% (inactive).
For Cc1cccc(C#Cc2ccccc2)n1, the activation was -6.63% (inactive) and 22.8% (inactive).
CC(C)(C)c1ccc(-c2nc3c(N4CCN(Cc5ccc6nccnc6c5)CC4)cccc3[nH]2)cc1 was tested, and the activation was -2.86% (inactive).
CC12CCC(OC3OC(CO)C(O)C(O)C3OC3OC(CO)C(O)C(O)C3O)CC1CCC1C2CCC2(C)/C(=C3/COC(=O)C3)CCC12O (stereo not given) was tested, and the activation was -0.763% (inactive).
In the case of CCCNC(C)C(=O)Nc1ccccc1C (stereo not given), the activation is reported as -9.21% (inactive) and 30.8% (inactive).
In the case of CCN1/C(=C/C=C/c2sc3ccccc3[n+]2CC)Sc2ccccc21, the Potency is reported as 16.9 µM (active).
For CCCCN(CCN(CCCC)C(=O)N1CCOCC1)C(=O)N1CCOCC1, the activation was -21.8% (inactive).
In the case of COc1ccc([C@H]2CNC(=O)C2)cc1OC1CCCC1, the activation is reported as -26.3% (inactive).
In the case of C=CC(C)(O)C(O)CC1C(C)(O)C(O)C(O)C2C(C)(C)CCCC21C (stereo not given), the activation is reported as -20.6% (inactive).
For CO[C@@H](Cc1ccc(OCCc2nc(-c3ccccc3)oc2C)c2ccsc12)C(=O)O, the activation was -6.25% (inactive).
CNNCc1ccc(C(=O)NC(C)C)cc1 was tested, and the activation was -0.837% (inactive).
C#Cc1cccc(Nc2ncnc3cc(OC)c(OCCCCCCC(=O)NO)cc23)c1 was tested, and the Potency was 8.63 µM (active) and 5.36 µM (active) and 544 nM (active).
With N=c1nc(N2CCCCC2)cc(N)n1O the activation was -6.36% (inactive) and -9.21% (inactive) and -2.97% (inactive).
CC(NCCCc1cccc(C(F)(F)F)c1)c1cccc2ccccc12 (stereo not given) was tested, and the activation was -2.86% (inactive).
In the case of CC1(C)CC[C@]2(C(=O)O[C@@H]3O[C@H](CO[C@@H]4O[C@H](CO)[C@@H](O)[C@H](O)[C@H]4O)[C@@H](O)[C@H](O[C@@H]4O[C@H](CO)[C@@H](O)[C@H](O)[C@H]4O)[C@H]3O)[C@H](O)C[C@]3(C)C(=CCC4[C@@]5(C)CC[C@H](O[C@@H]6OC[C@@H](O)[C@H](O)[C@H]6O)[C@@](C)(C(=O)O)C5CC[C@]43C)[C@@H]2C1 (stereo not given in full), the activation is reported as 7.63% (inactive).
With O=C(/C=C/c1ccc(O)cc1)OC[C@@]1(O)C=C[C@@H]2C(C(=O)O)=CO[C@@H](O[C@@H]3O[C@H](CO)[C@@H](O)[C@H](O)[C@H]3O)[C@@H]21 the activation was -4.46% (inactive).
CC(=O)N[C@H](Cc1c[nH]c2ccccc12)C(=O)OCc1cc(C(F)(F)F)cc(C(F)(F)F)c1 was tested, and the activation was 14.3% (inactive).
O=c1[nH]c(=O)n([C@H]2C[C@@H](O)[C@@H](CO)O2)cc1I was tested, and the activation was 6.89% (inactive).
With CCCCCCCCCCCCCCCCCCN(C)C the activation was -22.6% (inactive).
In the case of C=C1C(=O)O[C@@H]2C[C@]3(C)[C@@H](CCC(C)=O)[C@@H]3C[C@H]12, the activation is reported as 5.36% (inactive).
With CC1(C)CC[C@]2(C(=O)O)CC[C@]3(C)C(=CCC4[C@@]5(C)C[C@H](O)[C@H](O[C@@H]6O[C@H](CO)[C@@H](O)[C@H](O)[C@H]6O)[C@@](C)(CO)C5[C@H](O)C[C@]43C)[C@@H]2C1 (stereo not given in full) the activation was -13% (inactive).
For C=C1CC[C@]2(C(=O)O[C@@H]3O[C@H](CO)[C@@H](O)[C@H](O)[C@H]3O)CC[C@]3(C)C(=CCC4[C@@]5(C)C[C@H](O)[C@@H](O[C@@H]6O[C@H](C(=O)O)[C@@H](O)[C@H](O)[C@H]6O)[C@](C)(C=O)C5CC[C@]43C)C2C1 (stereo not given in full), the activation was -11.6% (inactive).
With CC(O)(CC(=O)O)CC(=O)O[C@@H]1[C@@H](O)[C@H](OCCc2ccccc2)O[C@H](CO)[C@H]1O (stereo not given in full) the activation was 3.82% (inactive).
With CN(C)CCC=C1c2ccccc2COc2ccc(CC(=O)O)cc21 the activation was 16.8% (inactive).
For Cn1c2ccc(NC(=O)c3ccccc3)cc2c(=O)n2nc(C(=O)O)cc12, the activation was 8.59% (inactive).
With C[C@H]1O[C@H](O[C@H]2[C@H](O)[C@@H](O)[C@@H](O[C@H]3[C@H](O)[C@@H](O)C(O)O[C@H]3CO)O[C@H]2CO)[C@H](O)[C@@H](O)[C@H]1N[C@H]1C=C(CO)[C@@H](O)[C@H](O)[C@@H]1O (stereo not given in full) the activation was 140% (inactive).
In the case of CC1CCN(c2cc(NC(=O)c3ccccc3)ncn2)CC1, the activation is reported as 22.4% (inactive).
O=S(=O)(c1cccc2c(Cl)cccc12)N1CCCNCC1 was tested, and the activation was -18.2% (inactive).
In the case of C=C1C2(C)CC3C4(C)C=CC(=O)OC(C)(C)C4CCC3(C)C1(C(=O)OC)C(=O)C(C)(O)C2=O (stereo not given), the activation is reported as -21.4% (inactive).
For N#CC(C#N)=C(N)/C(C#N)=C/c1ccc(O)cc1, the activation was -15.2% (inactive).
With C/C=C(\C)C(=O)O[C@@H]1[C@@H](C)[C@]2(O)[C@@H]3C=C(C)C(=O)[C@H]3CC(CO)=C[C@H]2C2C(C)(C)[C@@]21OC(=O)C(C)CC (stereo not given in full) the activation was -1.79% (inactive).
In the case of Cc1onc(-c2c(F)cccc2Cl)c1C(=O)N[C@@H]1C(=O)N2[C@@H]1SC(C)(C)[C@@H]2C(=O)O, the activation is reported as -1.67% (inactive).
C[C@@H]1O[C@@H](O[C@H]2[C@H](O[C@H]3[C@H](O[C@H]4CC[C@@]5(CO)C(CC[C@]6(C)C5CC=C5C7CC(C)(C)C[C@@H](O)[C@]7(C)CC[C@]56C)C4(C)C)O[C@H](C(=O)O)[C@@H](O)[C@@H]3O)OC[C@@H](O)[C@@H]2O)[C@H](O)[C@H](O)[C@H]1O (stereo not given in full) was tested, and the activation was -15.3% (inactive).
O=C(Nc1c(-c2cccs2)nc2ccccn12)c1ccc(Cl)cc1 was tested, and the activation was -8.59% (inactive).
For CC(=O)Oc1cccc(C)c1, the activation was -28.8% (inactive).
OCCc1ccc(O[C@@H]2O[C@H](CO)[C@@H](O)[C@H](O)[C@H]2O)cc1 was tested, and the activation was -7.14% (inactive).
In the case of COC(=O)C1=COC(OC2OC(CO)C(O)C(O)C2O)C2C(C)CC(=O)C12O (stereo not given), the activation is reported as -4.46% (inactive).
